Measured values as given in PubChem BioAssay AID1159580 (chemical genetic matrix, 2015).
The whole screen tested about 5,500 compounds, of which about 2,000 (36%) were called active. Not shown: some 18% with an inconclusive outcome. Cut-off read from the data, not from the text of the source: active = normalized growth mostly below about 0.91 (no sharp cut-off); inconclusive = no clear call, values can overlap the other calls; inactive = mostly above about 0.92. The list shows a part of the results.

Assay: chemical genetic growth profiling, strain panel (AID 1159580);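 note: tested at 20 µM; growth read once vehicle control cultures reached saturation at 30 °C; 1 = growth at the plate median or of vehicle wells; lower values mean less growth of the strain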
Conditions: S. cerevisiae deletion strains, growth OD

Measured: normalized growth

CC(=O)/C(=C\c1ccccc1)CC(=O)O
inactive: locus YAL021C, strain ccr4, active compounds read low 1 | locus YAL026C, strain drs2, active compounds read low 0.995 | locus YAL030W, strain snc1, active compounds read low 1 | locus YBL061C, strain skt5, active compounds read low 1 | locus YBR009C, strain hhf1, active compounds read low 0.986 | locus YBR023C, strain chs3, active compounds read low 1 | locus YBR171W, strain sec66, active compounds read low 0.992 | locus YBR231C, strain swc5, active compounds read low 0.982 | locus YBR279W, strain paf1, active compounds read low 0.999 | locus YCL011C, strain gbp2, active compounds read low 0.988 | locus YCL016C, strain dcc1, active compounds read low 0.991 | locus YCL061C, strain MRC1, active compounds read low 0.994 | locus YCL069W, strain vba3, active compounds read low 0.997 | locus YCR088W, strain abp1, active compounds read low 0.998 | locus YDL005C, strain med2, active compounds read low 0.998 | locus YDL040C, strain nat1, active compounds read low 0.985 | locus YDR001C, strain nth1, active compounds read low 0.992 | locus YDR069C, strain doa4, active compounds read low 0.982 | locus YDR137W, strain rgp1, active compounds read low 1.01 | locus YDR159W, strain sac3, active compounds read low 0.97 | locus YDR195W, strain ref2 0.948 | locus YDR297W, strain sur2, active compounds read low 0.994 | locus YDR334W, strain swr1, active compounds read low 0.996 | locus YDR335W, strain msn5, active compounds read low 0.996 | locus YDR392W, strain spt3, active compounds read low 0.775 | locus YEL003W, strain gim4, active compounds read low 0.992 | locus YEL037C, strain rad23, active compounds read low 0.997 | locus YEL061C, strain CIN8 (second series), active compounds read low 0.989 | locus YER015W, strain faa2, active compounds read low 0.996 | locus YER016W, strain bim1, active compounds read low 0.993 | locus YER111C, strain swi4, active compounds read low 0.992 | locus YER155C, strain BEM2 (second series), active compounds read low 0.923 | locus YFR010W, strain ubp6, active compounds read low 0.994 | locus YGL167C, strain pmr1, active compounds read low 0.993 | locus YGL173C, strain kem1, active compounds read low 0.991 | locus YGL227W, strain vid30, active compounds read low 0.991 | locus YGL240W, strain doc1, active compounds read low 0.978 | locus YGL253W, strain hxk2, active compounds read low 0.984 | locus YHR013C, strain ard1, active compounds read low 0.956 | locus YHR027C, strain rpn1, active compounds read low 0.996 | locus YHR030C, strain SLT2, active compounds read low 0.976 | locus YHR079C, strain IRE1, active compounds read low 0.954 | locus YHR142W, strain chs7, active compounds read low 1.01 | locus YJL092W, strain hpr5, active compounds read low 0.991 | locus YJL095W, strain BCK1 (second series), active compounds read low 0.992 | locus YJL095W, strain BCK1, active compounds read low 0.967 | locus YJL115W, strain asf1, active compounds read low 0.993 | locus YJL129C, strain trk1, active compounds read low 0.984 | locus YJL154C, strain vps35, active compounds read low 1 | locus YJL164C, strain tpk1, active compounds read low 1 | locus YJL166W, strain qcr8, active compounds read low 0.976 | locus YJL187C, strain SWE1, active compounds read low 0.997 | locus YJR066W, strain TOR1, active compounds read low 0.899 | locus YKL160W, strain elf1, active compounds read low 1.01 | locus YKR026C, strain gcn3, active compounds read low 0.986 | locus YKR091W, strain srl3, active compounds read low 0.999 | locus YLL001W, strain dnm1, active compounds read low 0.98 | locus YLL026W, active compounds read low 0.991 | locus YLL041C, strain sdh2, active compounds read low 1 | locus YLR027C, strain aat2, active compounds read low 0.997 | locus YLR113W, strain HOG1, active compounds read low 0.972 | locus YLR221C, strain rsa3, active compounds read low 1 | locus YLR258W, strain gsy2, active compounds read low 0.992 | locus YLR262C, strain YPT6 (second series), active compounds read low 1.02 | locus YLR320W, strain mms22, active compounds read low 0.971 | locus YLR342W, strain FKS1, active compounds read low 0.993 | locus YLR357W, strain rsc2, active compounds read low 0.957 | locus YLR370C, strain arc18, active compounds read low 0.998 | locus YLR384C, strain iki3, active compounds read low 0.992 | locus YML120C, strain ndi1, active compounds read low 1.01 | locus YMR058W, strain fet3, active compounds read low 0.992 | locus YMR125W, strain sto1, active compounds read low 0.955 | locus YMR129W, active compounds read low 0.988 | locus YMR205C, strain PFK2, active compounds read low 0.967 | locus YMR231W, strain pep5, active compounds read low 0.995 | locus YNL071W, strain lat1, active compounds read low 0.995 | locus YNL183C, strain NPR1, active compounds read low 0.927 | locus YNL209W, strain ssb2, active compounds read low 1 | locus YNL248C, strain rpa49, active compounds read low 0.982 | locus YNL322C, strain KRE1 (second series), active compounds read low 0.991 | locus YNR049C, strain mso1, active compounds read low 0.998 | locus YOR001W, strain rrp6, active compounds read low 1 | locus YOR070C, strain gyp1, active compounds read low 0.995 | locus YOR080W, strain dia2, active compounds read low 0.99 | locus YOR083W, strain WHI5, active compounds read low 1.02 | locus YOR106W, strain vam3, active compounds read low 1.01 | locus YOR231W, strain MKK1, active compounds read low 0.969 | locus YOR265W, strain rbl2, active compounds read low 0.993 | locus YOR270C, strain vph1, active compounds read low 0.98 | locus YOR290C, strain snf2, active compounds read low 0.981 | locus YPL051W, strain arl3, active compounds read low 1.01 | locus YPL078C, strain atp4, active compounds read low 1.01 | locus YPL106C, strain sse1, active compounds read low 0.997 | locus YPL240C, strain hsp82, active compounds read low 0.987 | locus YPL256C, strain CLN2, active compounds read low 0.968

O=C(O)/C=C/c1cnc[nH]1
inactive: locus YAL040C, strain CLN3, active compounds read low 1.01 | locus YCL061C, strain MRC1 (second series), active compounds read low 1.01 | locus YDR150W, strain NUM1, active compounds read low 1.02 | locus YDR363W, strain ESC2, active compounds read low 1.03 | locus YER002W, strain NOP16, active compounds read low 1 | locus YJR075W, strain HOC1, active compounds read low 1.02 | locus YMR263W, strain SAP30, active compounds read low 1.01 | locus YMR307W, strain GAS1, active compounds read low 1.01 | locus YNL128W, strain TEP1, active compounds read low 1.01 | locus YNL153C, strain GIM3, active compounds read low 1.03 | locus YNL175C, strain NOP13, active compounds read low 0.997 | locus YNL197C, strain WHI3, active compounds read low 0.994 | locus YNL224C, strain SQS1, active compounds read low 0.984 | locus YNL322C, strain KRE1, active compounds read low 1.03 | locus YOR083W, strain WHI5 (second series), active compounds read low 1.01 | locus YPL241C, strain CIN2, active compounds read low 1.01
